Our source for the Potency, activity change, negative = cytotoxicity and outcome values is PubChem BioAssay (NCATS).

The assay is described as follows: P-glycoprotein substrates identified in KB-8-5-11 adenocarcinoma cell line, qHTS therapeutic library screen (AID 1346987). Further: nearly all actives have a fitted effect of over 65% in size. Conditions: KB-8-5-11 (P-gp overexpressing) viability, CellTiter-Glo, 72 h; series mostly up to 44.5 µM. In a few lines: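 Luminescence from CellTiter-Glo, read 5 min after addition, quantified survival of KB-8-5-11 (P-gp-overexpressing) cells exposed to compounds for 72 h. AC50 was derived from concentration-response curves.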

Inconclusive results are not listed. Entries that show only a call come without a potency. Unmarked numbers belong to inactive results. Calls of active or inactive are those of the source. The call rests on the fitted dose curve; in most records, active means well fitted inhibition curve with a large enough effect; inconclusive means small, poorly fitted or top-dose-only effect; inactive means flat fitted curve, though single readings scatter.

For the molecule `CC(C)c1ccc2c(c1)[C@H](O)CC1[C@@](C)(C(=O)O)CCC[C@]21C` (some centres undefined), the Potency entry was “inactive”.

In the case of `O=C1C(Cl)=C(N2CCOCC2)C(=O)N1c1ccc(Cl)c(Cl)c1`, the Potency result was “inactive”.

For the molecule `CC1=C(CCC(C)O[C@@H]2O[C@H](CO)[C@@H](O)[C@H](O)[C@H]2O)C(C)(C)CC(O)C1` (some centres undefined), the Potency entry is “inactive”.

`Cc1ccc(Cl)cc1N(CC(=O)Nc1c(F)cccc1F)S(C)(=O)=O`: the Potency entry was “inactive”.

With `CC1CC(=O)C2C(O)(C1)CC(O)C13OC1c1c(O)cccc1C(=O)C23O` (centres undefined), the Potency result was “inactive”.

As to `C[C@]1(O)CC[C@@H]2C(C(=O)O)=CO[C@@H](O[C@@H]3O[C@H](COC(=O)/C=C/c4ccc(O)c(O)c4)[C@@H](O)[C@H](O)[C@H]3O)[C@@H]21`, the Potency entry was “inactive”.

With `O=C(Nc1cc(-c2ccccc2)nn1-c1ccccc1)c1ccc([N+](=O)[O-])cc1`, the Potency entry was “inactive”.

Regarding `C/C=C/C=C/C=C/C(=O)OC1C=C2C(O)OC(=O)[C@]2(O)[C@@]2(C)CCCC(C)(C)[C@H]12` (some centres undefined), the Potency entry is “inactive”.

Consider `COc1ccc(CC(=O)NCc2ccccc2-c2ccccc2C(=O)NCCc2cccnc2)cc1`, for which the Potency entry is “inactive”.

In the case of `O=C(/C=C/c1ccccc1)OC[C@H]1O[C@@H](OC(=O)c2cc(O)c(O)c(O)c2)[C@H](O)[C@@H](O)[C@@H]1O`, the Potency result was “inactive”.

As to `CCCNCCOc1ccc(NC(=O)c2c[nH]c3c2C(=O)CCC3)cc1F`, the Potency entry was “inactive”.

In the case of `COc1cc(CCCO)ccc1O[C@@H]1O[C@H](CO)[C@@H](O)[C@H](O)[C@H]1O`, the Potency result was “inactive”.

Regarding `CCc1cc(CC[C@]2(C3CCCC3)CC(O)=C(Cc3nc4nc(C)cc(C)n4n3)C(=O)O2)cc(CC)n1`, the Potency result was “inactive”.

`COC(=O)/C=C/c1ccc(O[C@@H]2O[C@H](CO)[C@@H](O)[C@H](O)[C@H]2O)cc1`: the Potency entry is “inactive”.

Turning to `OCC1OC(Oc2cc(O)cc(/C=C/c3ccc(OC4OC(CO)C(O)C(O)C4O)cc3O)c2)C(O)C(O)C1O` (centres undefined), the Potency entry is “inactive”.

As for `COc1cc(O)c(C(=O)O)c(CCc2ccccc2)c1`, the Potency result was “inactive”.

`CC(C)CC(=O)O[C@@H]1O[C@H](CO)[C@@H](O[C@H]2O[C@H](C)[C@@H](N[C@H]3C=C(CO)[C@@H](O[C@H]4O[C@H](CO)[C@@H](O[C@H]5O[C@H](CO)[C@@H](O[C@H]6O[C@H](CO)[C@@H](O)[C@H](O)[C@H]6O)[C@H](O)[C@H]5O)[C@H](O)[C@H]4O)[C@H](O)[C@H]3O)[C@H](O)[C@H]2O)[C@H](O)[C@H]1O`: the activity change, negative = cytotoxicity is 8.1% [at 9.29 µM].

In the case of `Cc1ccccc1-c1cc(N2CCN(C)CC2)ncc1N(C)C(=O)C(C)(C)c1cc(C(F)(F)F)cc(C(F)(F)F)c1`, the Potency result was “inactive”.

On to `O=C1NC(=O)/C(=C/c2cccc(C(F)(F)F)c2)S1`, for which the Potency result was “inactive”.

`CC1=CC(=O)C(=C(C)C)CC2C(C)(O)CCC12O` (centres undefined): the Potency entry is “inactive”.

With `CO[C@H]1c2cc(C(C)C)c(O)c(O)c2[C@@]23CCCC(C)(C)C2[C@@H]1OC3=O` (some centres undefined), the Potency entry is “inactive”.

`CCC(=O)N1CCc2cc(OC)c(O)cc2C1`: the Potency result is “inactive”.

In the case of `COC(=O)C1(O)C(OC(C)=O)CCC2C3(CC(c4ccoc4)OC3=O)C(C)=CCC21C(=O)OC` (centres undefined), the Potency entry is “inactive”.

Turning to `C[C@]1(OC(=O)/C=C/c2ccccc2)C[C@@H](O)[C@]2(O)C=CO[C@@H](O[C@@H]3O[C@H](CO)[C@@H](O)[C@H](O)[C@H]3O)[C@@H]21`, the Potency entry is “inactive”.

Regarding `O=C(NC/C=C/CN1CCN(c2cccc(Cl)c2Cl)CC1)c1ccc(-c2ccccn2)cc1`, the Potency result was “inactive”.

`O=C(/C=C/c1ccc(O)c(O)c1)O[C@H]1[C@H](OC2CCCCC2O)O[C@H](CO)[C@@H](O)[C@@H]1O` (some centres undefined): the Potency entry was “inactive”.

Consider `COc1cc(/C=C/C(=O)O[C@@H]2O[C@H](CO)[C@@H](O)[C@H](O)[C@H]2O)ccc1O`, for which the Potency entry was “inactive”.

With `CCC(C)/C=C(C)/C=C/C1=CC2=C(Cl)C(=O)C(C)(OC(C)=O)C(=O)C2=CN1C(CCCN=C(N)N)C(=O)O` (centres undefined), the Potency result is “inactive”.

With `CC(=O)OC1C(O)C(C)(O)C(/C=C/C(=O)O)C2(C)CCCC(C)(C)C12` (centres undefined), the Potency result was “inactive”.

On to `CC1(C)CC[C@]2(C(=O)O)CC[C@]3(C)C(=CCC4[C@@]5(C)CC[C@H](O[C@H]6O[C@H](C(=O)O)[C@@H](O)[C@H](O[C@@H]7O[C@H](CO)[C@H](O)[C@H](O)[C@H]7O)[C@H]6O)C(C)(C)C5CC[C@]43C)[C@@H]2C1` (some centres undefined), for which the outcome is “inactive [at 9.29 µM]”.

Turning to `COc1ccc(N2CCN(CCCNC(=O)Cn3c(=O)c4cccn4c4c(C)ccnc43)CC2)cc1`, the Potency result is “inactive”.

For the molecule `CC1(C)[C@@H]2CC=C(CO[C@@H]3O[C@H](CO[C@@H]4OC[C@H](O)[C@H](O)[C@H]4O)[C@@H](O)[C@H](O)[C@H]3O)[C@H]1C2`, the Potency entry is “inactive”.

Turning to `CC(CCO)CCC1C2(C)CCCC(C)(C)C2CC[C@@]1(C)O` (some centres undefined), the Potency result was “inactive”.

For the molecule `O=C(OCC1OC(Oc2ccc(O)cc2COC(=O)C2(O)C(O)CCC(=O)C2OC(=O)C2C=CCC2)C(OC(=O)C2C=CCC2)C(O)C1O)C1C=CCC1` (centres undefined), the Potency entry was “inactive”.

With `CC[C@@H]1C(=O)O[C@]23C=C[C@@H]4C(C(=O)OC)=CO[C@H](O[C@@H]12)[C@@H]43`, the Potency entry was “inactive”.

For `CC(CC12CCCN1C(=O)C1CCCN1C2=O)OC(N)=O` (centres undefined), the Potency entry was “inactive”.

With `COc1ccc(S(=O)(=O)Nc2nc(-c3cccc([N+](=O)[O-])c3)cs2)cc1OC`, the Potency entry is “inactive”.

In the case of `Cc1cc(O[C@@H]2O[C@H](COC(=O)CC(=O)O)[C@@H](O)[C@H](O)[C@H]2O)c(C(C)C)cc1O`, the Potency result was “inactive”.

Take `COc1c2ccoc2nc2c(OC)c(O[C@@H]3O[C@@H](C)[C@H](O)[C@@H](O[C@@H]4O[C@H](CO)[C@@H](O)[C@H](O)[C@H]4O)[C@H]3OC(C)=O)ccc12`: the Potency result was “inactive”.

For the molecule `COc1cc(C)c(C(=O)OC2C(C)OC(OC3CCC(C)C4C3C=C(C)C3/C(C)=C\CC/C(C)=C/C5(C)C=C(C(=O)O)C(C)CC56OC(=O)/C(=C(\O)C34C)C6=O)C(O)C2O)c(OC)c1` (centres undefined), the activity change, negative = cytotoxicity is 8.21% [at 9.29 µM].

`C[C@@H]1[C@H]2[C@H](O[C@@H]3O[C@H](CO)[C@@H](O)[C@H](O)[C@H]3O)OC=C(C(=O)O)[C@H]2C[C@@H]1OC(=O)/C=C/c1ccc(O)cc1`: the Potency entry is “inactive”.

`COC(=O)[C@@H](NC(=O)[C@H](CC(C)C)NC(=O)N(Cc1ccccc1)C[C@@H](O)[C@H](Cc1ccccc1)NC(=O)OC(C)(C)C)C(C)C`: the activity change, negative = cytotoxicity is -2.72% [at 9.29 µM].

With `CCOC(=O)COc1ccc2c(c1)C[C@@H](NC[C@H](O)c1cccc(Cl)c1)CC2`, the Potency result was “inactive”.

Take `Cc1nc2ccccc2c(-c2ccc3c4c(ccnc24)CCO3)c1[C@H](OC(C)(C)C)C(=O)O`: the Potency result was “inactive”.

Regarding `CC(=O)Nc1cccc2c1c(Sc1ccc(Cl)cc1)c(C)n2CC(=O)O`, the Potency result is “inactive”.

In the case of `CCC1=C(C)C(=O)C(C)CC12C(=O)CCC2C(=O)O` (centres undefined), the Potency result is “inactive”.

Take `C/C=C(\C)C(=O)OC[C@H]1O[C@@H](O[C@H]2[C@@H](O[C@H]3O[C@H](CO)[C@@H](O)[C@H](O)[C@H]3O[C@@H]3O[C@H](CO)[C@@H](O)[C@H](O)[C@H]3O)O[C@H](COC(=O)/C(C)=C/C)[C@@H](O)[C@@H]2O)[C@H](O)[C@@H](O)[C@@H]1O`: the outcome was “inactive [at 9.29 µM]”.

For `COc1cc2c(cc1O)C(c1ccc(O)cc1)C(C)C(C)C2` (centres undefined), the Potency result was “inactive”.

`CCCCS(=O)(=O)NC(Cc1ccc(OCCCCC2CCNCC2)cc1)C(=O)O` (centres undefined): the Potency result is “inactive”.

Take `CC(=O)OC1CCC2(C)C(CCC3(C)C2CC=C2C4CC(C)(C)CCC4(C)CCC23C)C1(C)C(=O)O` (centres undefined): the Potency result was “inactive”.

Regarding `CC1=CC2=C(C)C(=O)C(C)(O)C(O)C2CO1` (centres undefined), the Potency result was “inactive”.

As for `C=C1CC2C(C)(CCC(=O)O)C(C(C)(C)O)CCC2(C)C2(C(=O)OC)C(=O)C(C)(O)C(=O)C12C` (centres undefined), the Potency entry is “inactive”.

For the molecule `CC(C)=CCC/C(C)=C/CO[C@@H]1O[C@H](CO[C@@H]2OC[C@](O)(CO)[C@H]2O)[C@@H](O)[C@H](O)[C@H]1O`, the Potency entry is “inactive”.

Regarding `C[C@H]1[C@@H](O)[C@H](O)C2[C@]3(C)C([C@@H](O)[C@H]4OC(=O)[C@@H]1[C@@]24C)[C@](C)(O)C=C[C@H]3O[C@@H]1O[C@H](CO)[C@@H](O)[C@H](O)[C@H]1O` (some centres undefined), the Potency result was “inactive”.

With `CC1(C)CC=C(C#Cc2ccccc2)c2cc(/C=C/c3ccc(C(=O)O)cc3)ccc21`, the Potency result is “inactive”.

In the case of `CNc1nc(C)nc(N[C@H]2CCC[C@@H](C(=O)NCc3ccc(C#N)cc3C(F)(F)F)C2)n1`, the Potency entry was “inactive”.

For `C/C=C(\C)C(=O)OC1C(C)C2(O)C3C=C(C)C(=O)C3CC(CO)=CC2C2C(C)(C)C12OC(C)=O` (centres undefined), the Potency entry was “inactive”.

Regarding `CC1(C)CC[C@]2(C(=O)O[C@@H]3O[C@H](CO[C@@H]4O[C@H](CO[C@@H]5O[C@H](CO)[C@H](O)[C@H](O)[C@H]5O)[C@@H](O)[C@H](O)[C@H]4O)[C@@H](O)[C@H](O[C@@H]4O[C@H](CO)[C@@H](O)[C@H](O)[C@H]4O)[C@H]3O)[C@H](O)C[C@]3(C)C(=CCC4[C@@]5(C)CC[C@H](O[C@@H]6OC[C@@H](O)[C@H](O)[C@H]6O)[C@@](C)(C(=O)O)C5CC[C@]43C)[C@@H]2C1` (some centres undefined), the outcome is “inactive [at 9.29 µM]”.

Take `C/C=C/C1OC2=C(C(=O)OC2(C)O)C(O)C1O` (centres undefined): the Potency entry is “inactive”.

As for `C/C=C(\C)C(=O)OC1CC2C(CC=C3CC(OC4CC(OC)C(OC5CC(OC)C(OC6CC(OC)C(OC7CC(OC)C(OC8CC(OC)C(OC9OC(CO)C(O)C(O)C9O)C(C)O8)C(C)O7)C(C)O6)C(C)O5)C(C)O4)CCC32C)C2(O)CCC(C(C)=O)C12C` (centres undefined), the outcome was “inactive [at 9.29 µM]”.

In the case of `C=C1C(OC(C)=O)C(=O)C2C(C)(C)C(O)CCC2(C)C1CC(OC(C)=O)/C(C)=C/COC(C)=O` (centres undefined), the Potency entry was “inactive”.

In the case of `COc1c(C)c(OCC=C(C)C)cc2c1CNC2=O`, the Potency result is “inactive”.

`C=C(C(=O)O)[C@@H]1CC[C@@]2(C)CC[C@@H](O)C(=C)C2C1` (some centres undefined): the Potency entry was “inactive”.

With `C[C@@H]1O[C@@H](O[C@H]2[C@H](OC(=O)[C@]34CCC(C)(C)C[C@H]3C3=CCC5[C@@]6(C)CC[C@H](O[C@@H]7O[C@H](CO[C@@H]8OC[C@H](O)[C@H](O)[C@H]8O[C@@H]8OC[C@@H](O)[C@H](O)[C@H]8O)[C@@H](O)[C@H](O)[C@H]7O)C(C)(C)C6CC[C@@]5(C)[C@]3(C)C[C@H]4O)O[C@H](CO)[C@@H](O)[C@@H]2O)[C@H](O[C@@H]2O[C@H](CO)[C@@H](O)[C@H](O)[C@H]2O)[C@H](O)[C@H]1O[C@@H]1OC[C@@H](O)[C@H](O[C@@H]2OC[C@@H](O)[C@H](O)[C@H]2O)[C@H]1O` (some centres undefined), the activity change, negative = cytotoxicity was 9.58% [at 5.11 µM].
